In PubChem BioAssay (NCI) one finds growth inhibition data, which are given here for 23 compounds.

Compounds without any hit were thinned out: in the full panel of roughly 79,000, 15% have a hit. Unmarked numbers belong to inactive results. Activity calls are given as the source filed them. No stated cut-off is given here; in the data, active means growth inhibition above about 70%; inactive means the rest. Where a SMILES comes first, the peptide text is derived from it. Bridges are numbered along the chain shown (N, C = ends). [ ]: non-standard residue; d: D form. The star is where a group is joined. ξ: configuration not given here. ξNMePhe(4-NMe2) = CNC(Cc1ccc(N(C)C)cc1)C(=O)O; Picolinoyl(3-OH) = O=C(c1ncccc1O)*; ξPip(4-oxo) = O=C1CCNC(C(=O)O)C1; Phg = N[CH](C(=O)O)c1ccccc1; Abu = CC[CH](N)C(=O)O

The nature of test [1]: NCI Yeast Anticancer Drug Screen. Data for the rad50 strain (AID 155).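 Further: 0% = growth of vehicle-only cultures of the same strain.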 Particulars: S. cerevisiae rad50 strain growth inhibition; at 50.0 µM; stronger effect = higher value. Put shortly:
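Yeast carrying a defined DNA repair defect were exposed to test compounds, and growth was compared with vehicle-treated controls to give percent inhibition.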

Test [2] in a line: NCI Yeast Anticancer Drug Screen. Data for the mec2-1 strain (AID 157). The conditions noted are these: S. cerevisiae mec2-1 strain, at 50.0 µM, stronger effect = higher value. Put shortly:
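Using mec2-1 yeast: add compound, measure growth, express inhibition versus vehicle-treated cultures.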

A short description of test [3]: NCI Yeast Anticancer Drug Screen. Data for the sgs1 mgt1 strain (AID 161).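 Further: 0% = growth of cultures given vehicle only.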 The conditions noted are these: S. cerevisiae sgs1 mgt1 strain, at 50.0 µM, stronger effect = higher value. Put shortly: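 Growth of a repair-deficient yeast mutant was monitored after compound treatment and expressed as inhibition relative to vehicle-treated cultures.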
Test [4] is described as follows: NCI Yeast Anticancer Drug Screen. Data for the cln2 rad14 strain (AID 165).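 Further: 0% = growth equal to vehicle treated cultures.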 The conditions noted are these: S. cerevisiae cln2 rad14 strain, at 50.0 µM, stronger effect = higher value. The method in brief:
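Yeast strain cln2 rad14, bearing defects in cell cycle control and DNA repair, serves as the test system; values reflect growth inhibition compared with vehicle.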

Test [5] is described as follows: NCI Yeast Anticancer Drug Screen. Data for the bub3 strain (AID 167). The conditions noted are these: S. cerevisiae bub3 mutant strain, at 50.0 µM, stronger effect = higher value. Put shortly: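 Compounds were applied to a genetically altered yeast strain carrying a cell-cycle control defect. Growth inhibition was scored against vehicle-treated controls.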
The nature of test [6]: NCI Yeast Anticancer Drug Screen. Data for the mlh1 rad18 strain (AID 175). The conditions noted are these: S. cerevisiae mlh1 rad18 strain growth inhibition; at 50.0 µM; stronger effect = higher value. Put shortly: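 Steps: expose repair-defective yeast to compound; measure growth; express inhibition against vehicle-treated controls.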

With `CCCC(=O)Nc1ccc2c(c1)CN1C(=O)c3ccccc3C1=N2`, the growth inhibition in test [1] was -11.7%; in test [2], 1.8%; in test [3], 7.75%; in test [4] it was 5.15%; in test [5], -1.65%.

In the case of `CC1(C(=O)O)NC(C(=O)O)Cc2c1[nH]c1ccccc21` (stereo not given), the growth inhibition is 26.5% in test [1]; -13.2% in test [2]; 3.15% in test [3]; 3.65% in test [4]; 32.4% in test [5].

As to `COc1ccc2c(NCCCCCCCCNc3c4ccccc4nc4cc(OC)ccc34)c3ccccc3nc2c1`, the growth inhibition in test [1] was 90.8% (active); in test [2], 91.4% (active); in test [3] it was 91.8% (active); in test [4], 89.3% (active); in test [5], 90.8% (active).

Consider `Cc1ccccc1N=C(c1ccccc1)C1C(=O)c2ccccc2C1=O`, for which the growth inhibition in test [1] is -20.6%; in test [2], 19.4%; in test [3], 42.2%; in test [4], 29%; in test [5], 49.2%.

On to `CCCC(C)OCC(=O)O` (stereo not given), for which the growth inhibition in test [1] is 31.6%; in test [2], -3.4%; in test [3] it was 1.55%; in test [4], 4.35%; in test [5], -1.25%.

Consider `NNc1ccccc1C(=O)O`, for which the growth inhibition in test [1] was 4.4%; in test [2], -3.05%; in test [3], -2.55%; in test [4], -4.15%; in test [5], -2%.

For the compound `C/C=C/CC(C)C(O)C1C(=O)NC(CC)C(=O)N(C)CC(=O)N(C)C(CC(C)C)C(=O)NC(C(C)C)C(=O)N(C)C(CC(C)C)C(=O)NC(C)C(=O)NC(C)C(=O)N(C)C(CC(C)C)C(=O)N(C)C(CC(C)C)C(=O)N(C)C(C(C)C)C(=O)N1C` (stereo not given), the growth inhibition was 17.3% in test [1]; 8.3% in test [2]; -5.45% in test [3]; 25.6% in test [4]; 22.7% in test [5].

Regarding `NC(=S)N/N=C/c1ccc(N)cc1`, the growth inhibition is 7.2% in test [1]; -2.35% in test [2]; 0.9% in test [3]; -1.35% in test [4]; 2.35% in test [5].

Turning to `CC(=O)OCC1CCCO1` (stereo not given), the growth inhibition in test [1] is -24.9%; in test [2], -9.45%; in test [3], -21.1%; in test [4], -44.1%; in test [5] it was 19.6%.

For the compound `CC(=O)c1ccc(C(C)(C)C)cc1`, the growth inhibition in test [1] was -2.35%; in test [2], -5.2%; in test [3], -12.9%; in test [4], 12.1%; in test [5], 2.5%.

In the case of `CCC1NC(=O)C(NC(=O)c2ncccc2O)C(C)OC(=O)C(c2ccccc2)NC(=O)C2CC(=O)CCN2C(=O)C(Cc2ccc(N(C)C)cc2)N(C)C(=O)C2CCCN2C1=O` (stereo not given) (tested in a mixture with another compound) ({Picolinoyl(3-OH)}-T[Abu]P[ξNMePhe(4-NMe2)][ξPip(4-oxo)][Phg]; ester 1-C; configuration not given here), the growth inhibition in test [1] was 19.4%; in test [2], -5.15%; in test [3], 3.3%; in test [4], 20.7%; in test [5], 9.45%; in test [6], -14.7%.

`Sc1ccc(Nc2c3ccccc3nc3ccccc23)cc1`: the growth inhibition was 28.4% in test [1]; 33.6% in test [2]; 14.9% in test [3]; 7.3% in test [4]; 25.6% in test [5].

For `CN(C)c1ccc2oc(=O)c3ccccc3c2c1`, the growth inhibition was 6.05% in test [1]; 7.55% in test [2]; 1.55% in test [3]; -2% in test [4]; 0.5% in test [5].

Consider `CC(=O)OC(OC(C)=O)C1CCCO1` (stereo not given), for which the growth inhibition in test [1] is -5.75%; in test [2], -21.6%; in test [3] it was -2.1%; in test [4], 17.1%; in test [5], -2.95%.

For `Nc1ccccc1SC(CC(=O)c1ccccc1)c1c(Cl)cccc1Cl` (stereo not given), the growth inhibition in test [1] is -11.5%; in test [2], -9.65%; in test [3], 2.1%; in test [4], 1.75%; in test [5] it was 2.85%; in test [6], 16.7%.

In the case of `CC(=O)Nc1c(C)cc(C)cc1C`, the growth inhibition in test [1] is 0.3%; in test [2], -0.35%; in test [3] it was -6.4%; in test [4] it was -11.8%; in test [5], 9.45%; in test [6], 0.1%.

Turning to `COC(=O)CCCCC1=CCC2C(=O)C=C(O)C2C1` (stereo not given), the growth inhibition in test [1] was -13.3%; in test [2] it was 13.1%; in test [3], -11.2%; in test [4] it was -2.5%; in test [5] it was -6.6%; in test [6], -18.8%.

Regarding `Cc1cc2ccccc2c(O)c1C#N`, the growth inhibition was 32.5% in test [1]; 17.9% in test [2]; 6.3% in test [3]; -4.3% in test [4]; 1.3% in test [5]; 48.9% in test [6].

Regarding `CC(C)COC(=O)COC(=O)OCCOCCOC(=O)OCC(=O)OCC(C)C`, the growth inhibition was 36.5% in test [1]; -8.7% in test [2]; 17.4% in test [3]; -26.9% in test [4]; 26.1% in test [5]; 8.6% in test [6].

Regarding `O=C1OC(=O)C2C1C1(Cl)C(Cl)=C(Cl)C2(Cl)C2C(=O)OC(=O)C21` (stereo not given), the growth inhibition is 2.45% in test [1]; 12.4% in test [2]; 17.9% in test [3]; -9.45% in test [4]; 25.3% in test [5]; -1.75% in test [6].

Turning to `O=C1C=C(Nc2ccc([N+](=O)[O-])cc2)c2ccccc2C1=O`, the growth inhibition in test [1] was 18.4%; in test [2] it was -10.9%; in test [3] it was -1.3%; in test [4] it was 4.65%; in test [5], -12.9%; in test [6], -8.8%.

Consider `COc1ccc(C(=O)C(Br)C(Br)C(=O)O)cc1` (stereo not given), for which the growth inhibition was 24.6% in test [1]; 24.4% in test [2]; 6.35% in test [3]; -64.7% in test [4]; 5.45% in test [5]; 38.9% in test [6].

Turning to `N#CCc1ccc([N+](=O)[O-])cc1`, the growth inhibition was -14.2% in test [1]; 8.3% in test [2]; -13.5% in test [3]; -2.1% in test [4]; 15.2% in test [5]; -6.3% in test [6].
